Measurements: publication PMC7862700, “An all-to-all approach to the identification of sequence-specific readers for epigenetic DNA modifications on cytosine”

How the values were obtained:
Experiment in all cases: DAPPL (digital affinity profiling via proximity ligation, sequencing); 10 mM Tris-HCl pH 7.5, 50 mM NaCl, 1 mM DTT, 4% glycerol, room temperature, 30 min; GST-TFs on glutathione beads, 16-mer random dsDNA library, 0.1% formaldehyde crosslink after washing; high values mean tight binding
FLI1 = biological target: T1, FLI1 (Homo sapiens, UniProt Q01543 1-452); details: protein: recombinant; tags: N-terminal GST; dsDNA, one strand shown
T1 sequence: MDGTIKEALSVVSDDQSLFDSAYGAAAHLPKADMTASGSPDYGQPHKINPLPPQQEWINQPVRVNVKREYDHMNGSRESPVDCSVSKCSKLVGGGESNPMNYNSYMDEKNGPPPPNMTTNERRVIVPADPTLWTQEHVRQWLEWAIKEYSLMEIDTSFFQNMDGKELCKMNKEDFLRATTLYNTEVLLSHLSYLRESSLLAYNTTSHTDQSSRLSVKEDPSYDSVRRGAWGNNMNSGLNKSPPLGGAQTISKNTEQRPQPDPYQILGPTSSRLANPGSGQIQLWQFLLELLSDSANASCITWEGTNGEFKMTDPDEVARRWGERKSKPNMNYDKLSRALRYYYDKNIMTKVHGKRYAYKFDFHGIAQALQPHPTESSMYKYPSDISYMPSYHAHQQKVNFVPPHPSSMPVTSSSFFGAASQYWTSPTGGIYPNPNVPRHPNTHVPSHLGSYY
How it was run: (§1)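 Binding signal is given per hexamer as its read frequency for a factor divided by its frequency in the tag-only sample. GST-fused human transcription factors were expressed in yeast, captured on glutathione beads, barcoded with DNA and pooled with that sample, then incubated with 200 nmole of a 16-mer random double-stranded DNA library in Tris/NaCl/DTT/glycerol buffer for 30 min at room temperature. The pools were then washed, crosslinked, proximity-ligated, amplified by PCR and sequenced on an Illumina NextSeq500.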

ELK1 = biological target: T2, ELK1 (Homo sapiens, UniProt P19419 1-428); details: protein: recombinant; tags: N-terminal GST; dsDNA, one strand shown
T2 sequence: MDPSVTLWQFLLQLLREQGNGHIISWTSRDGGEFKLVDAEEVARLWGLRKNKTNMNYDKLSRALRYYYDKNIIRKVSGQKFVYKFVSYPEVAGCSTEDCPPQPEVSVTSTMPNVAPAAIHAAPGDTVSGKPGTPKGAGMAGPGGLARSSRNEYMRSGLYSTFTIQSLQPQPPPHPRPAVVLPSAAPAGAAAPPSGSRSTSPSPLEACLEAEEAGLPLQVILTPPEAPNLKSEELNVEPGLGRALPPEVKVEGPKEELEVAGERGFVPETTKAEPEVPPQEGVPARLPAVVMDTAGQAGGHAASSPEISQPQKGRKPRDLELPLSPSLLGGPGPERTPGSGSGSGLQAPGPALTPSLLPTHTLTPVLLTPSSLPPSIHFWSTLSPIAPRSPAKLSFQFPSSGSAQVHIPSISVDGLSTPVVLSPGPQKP
How it was run: as §1

GABPA = biological target: T3, GABPA (Homo sapiens, UniProt Q06546 1-454); details: protein: recombinant; tags: N-terminal GST; dsDNA, one strand shown
T3 sequence: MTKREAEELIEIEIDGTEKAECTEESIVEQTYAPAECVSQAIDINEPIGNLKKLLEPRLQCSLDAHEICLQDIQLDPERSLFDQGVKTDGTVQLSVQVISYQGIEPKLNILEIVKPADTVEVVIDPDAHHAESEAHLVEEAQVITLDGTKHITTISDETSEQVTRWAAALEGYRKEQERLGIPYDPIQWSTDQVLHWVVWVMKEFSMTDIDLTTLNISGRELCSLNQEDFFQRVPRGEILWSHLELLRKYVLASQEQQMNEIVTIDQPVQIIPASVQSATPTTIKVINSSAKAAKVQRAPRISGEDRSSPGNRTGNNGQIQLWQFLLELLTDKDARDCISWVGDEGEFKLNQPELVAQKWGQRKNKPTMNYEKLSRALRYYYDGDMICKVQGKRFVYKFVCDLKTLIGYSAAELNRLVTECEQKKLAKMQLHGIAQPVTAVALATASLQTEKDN
How it was run: as §1

ERG = biological target: T4, ERG (Homo sapiens, UniProt P11308 1-479); details: protein: recombinant; tags: N-terminal GST; dsDNA, one strand shown
T4 sequence: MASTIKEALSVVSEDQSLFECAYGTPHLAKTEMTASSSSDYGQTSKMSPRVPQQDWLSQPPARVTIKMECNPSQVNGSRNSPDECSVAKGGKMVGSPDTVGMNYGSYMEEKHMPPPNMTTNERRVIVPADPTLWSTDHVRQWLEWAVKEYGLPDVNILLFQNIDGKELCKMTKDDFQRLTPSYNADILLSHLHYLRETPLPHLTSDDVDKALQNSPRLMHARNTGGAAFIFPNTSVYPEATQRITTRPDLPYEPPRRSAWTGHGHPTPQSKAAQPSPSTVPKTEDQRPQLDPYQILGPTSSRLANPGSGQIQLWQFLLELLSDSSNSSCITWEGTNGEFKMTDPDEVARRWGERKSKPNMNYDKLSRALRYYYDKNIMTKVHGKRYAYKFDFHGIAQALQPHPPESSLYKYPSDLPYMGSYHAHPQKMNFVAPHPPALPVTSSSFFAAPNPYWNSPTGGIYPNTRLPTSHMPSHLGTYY
How it was run: as §1

ELF1 = ELF1 (Homo sapiens, UniProt P32519 1-619); details: protein: recombinant; tags: N-terminal GST; dsDNA, one strand shown
How it was run: as §1

EHF = biological target: T5, EHF (Homo sapiens, UniProt Q9NZC4 1-300); details: protein: recombinant; tags: N-terminal GST; dsDNA, one strand shown
T5 sequence: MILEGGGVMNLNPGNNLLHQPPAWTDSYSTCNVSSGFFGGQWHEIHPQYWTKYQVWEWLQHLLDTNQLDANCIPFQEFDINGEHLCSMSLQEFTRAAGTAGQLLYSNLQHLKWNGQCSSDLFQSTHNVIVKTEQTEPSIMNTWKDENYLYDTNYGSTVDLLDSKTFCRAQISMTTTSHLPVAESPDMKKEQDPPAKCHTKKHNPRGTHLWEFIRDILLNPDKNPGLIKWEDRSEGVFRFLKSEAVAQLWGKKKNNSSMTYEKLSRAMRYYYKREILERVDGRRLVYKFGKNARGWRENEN
How it was run: as §1

SPI1 = SPI1 (Homo sapiens, UniProt P17947 1-270); details: protein: recombinant; tags: N-terminal GST; dsDNA, one strand shown
How it was run: as §1

SPIB = SPIB (Homo sapiens, UniProt Q01892 1-262); details: protein: recombinant; tags: N-terminal GST; dsDNA, one strand shown
How it was run: as §1

ELK3 = biological target: T6, ELK3 (Homo sapiens, UniProt P41970 1-407); details: protein: recombinant; tags: N-terminal GST; dsDNA, one strand shown
T6 sequence: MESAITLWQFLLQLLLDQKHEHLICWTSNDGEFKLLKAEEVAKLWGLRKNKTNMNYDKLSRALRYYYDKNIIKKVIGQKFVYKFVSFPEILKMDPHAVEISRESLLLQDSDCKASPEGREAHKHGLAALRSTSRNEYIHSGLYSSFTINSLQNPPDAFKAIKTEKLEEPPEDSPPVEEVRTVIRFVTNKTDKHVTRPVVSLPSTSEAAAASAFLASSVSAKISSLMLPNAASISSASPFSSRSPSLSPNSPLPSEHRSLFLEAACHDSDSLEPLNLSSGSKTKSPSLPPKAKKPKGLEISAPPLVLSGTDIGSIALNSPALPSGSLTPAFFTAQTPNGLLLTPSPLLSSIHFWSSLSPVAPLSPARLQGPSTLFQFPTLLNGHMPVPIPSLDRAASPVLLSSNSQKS
How it was run: as §1

FEV = biological target: T7, FEV (Homo sapiens, UniProt Q99581 1-238); details: protein: recombinant; tags: N-terminal GST; dsDNA, one strand shown
T7 sequence: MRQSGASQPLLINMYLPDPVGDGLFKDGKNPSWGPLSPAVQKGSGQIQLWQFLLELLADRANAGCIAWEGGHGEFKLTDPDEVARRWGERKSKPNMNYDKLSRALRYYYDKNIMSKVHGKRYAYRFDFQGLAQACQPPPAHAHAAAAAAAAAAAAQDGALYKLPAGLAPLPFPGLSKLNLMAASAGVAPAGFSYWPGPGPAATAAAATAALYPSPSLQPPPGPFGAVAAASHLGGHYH
How it was run: as §1

ETV5 = ETV5 (Homo sapiens, UniProt P41161 1-510); details: protein: recombinant; tags: N-terminal GST; dsDNA, one strand shown
How it was run: as §1

HSF1 = HSF1 (Homo sapiens, UniProt Q00613 1-529); details: protein: recombinant; tags: N-terminal GST; chain copies: 3; dsDNA, one strand shown
How it was run: as §1

SPIC = biological target: T8, SPIC (Homo sapiens, UniProt Q8N5J4 1-248); details: protein: recombinant; tags: N-terminal GST; dsDNA, one strand shown
T8 sequence: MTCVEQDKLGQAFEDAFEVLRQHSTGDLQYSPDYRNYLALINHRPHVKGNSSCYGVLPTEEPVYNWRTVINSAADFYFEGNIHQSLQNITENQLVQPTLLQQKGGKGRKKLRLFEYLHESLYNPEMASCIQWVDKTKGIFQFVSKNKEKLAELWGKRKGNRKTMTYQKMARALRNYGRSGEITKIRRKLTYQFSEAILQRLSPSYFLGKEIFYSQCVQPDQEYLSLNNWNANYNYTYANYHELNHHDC
How it was run: as §1

ELF4 = ELF4 (Homo sapiens, UniProt Q99607 1-663); details: protein: recombinant; tags: N-terminal GST; dsDNA, one strand shown
How it was run: as §1

ELK4 = biological target: T9, ELK4 (Homo sapiens, UniProt P28324-2 1-405); details: protein: recombinant; tags: N-terminal GST; dsDNA, one strand shown
T9 sequence: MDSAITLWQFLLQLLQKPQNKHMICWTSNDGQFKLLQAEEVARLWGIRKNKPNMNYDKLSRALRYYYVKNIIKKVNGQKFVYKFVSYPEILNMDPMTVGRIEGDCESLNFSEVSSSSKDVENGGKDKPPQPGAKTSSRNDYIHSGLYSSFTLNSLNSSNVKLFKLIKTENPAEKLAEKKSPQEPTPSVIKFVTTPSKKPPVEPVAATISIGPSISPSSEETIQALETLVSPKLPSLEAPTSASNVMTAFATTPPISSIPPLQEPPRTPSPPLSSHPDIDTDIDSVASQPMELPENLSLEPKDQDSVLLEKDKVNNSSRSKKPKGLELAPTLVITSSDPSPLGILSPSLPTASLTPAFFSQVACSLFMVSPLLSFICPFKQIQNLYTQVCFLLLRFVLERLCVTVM
How it was run: as §1

ETV2 = biological target: T10, ETV2 (Homo sapiens, UniProt O00321 1-342); details: protein: recombinant; tags: N-terminal GST; dsDNA, one strand shown
T10 sequence: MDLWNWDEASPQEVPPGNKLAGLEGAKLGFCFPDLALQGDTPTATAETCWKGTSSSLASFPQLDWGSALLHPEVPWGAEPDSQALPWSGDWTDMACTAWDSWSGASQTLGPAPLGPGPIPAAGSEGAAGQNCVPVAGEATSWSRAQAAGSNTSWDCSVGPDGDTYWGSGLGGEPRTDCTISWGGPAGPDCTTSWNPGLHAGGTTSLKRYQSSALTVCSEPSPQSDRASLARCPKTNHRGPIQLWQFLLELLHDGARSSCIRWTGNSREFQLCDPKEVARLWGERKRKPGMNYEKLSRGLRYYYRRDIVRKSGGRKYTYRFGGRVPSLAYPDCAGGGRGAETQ
How it was run: as §1

ELF3 = biological target: T11, ELF3 (Homo sapiens, UniProt P78545 1-371); details: protein: recombinant; tags: N-terminal GST; dsDNA, one strand shown
T11 sequence: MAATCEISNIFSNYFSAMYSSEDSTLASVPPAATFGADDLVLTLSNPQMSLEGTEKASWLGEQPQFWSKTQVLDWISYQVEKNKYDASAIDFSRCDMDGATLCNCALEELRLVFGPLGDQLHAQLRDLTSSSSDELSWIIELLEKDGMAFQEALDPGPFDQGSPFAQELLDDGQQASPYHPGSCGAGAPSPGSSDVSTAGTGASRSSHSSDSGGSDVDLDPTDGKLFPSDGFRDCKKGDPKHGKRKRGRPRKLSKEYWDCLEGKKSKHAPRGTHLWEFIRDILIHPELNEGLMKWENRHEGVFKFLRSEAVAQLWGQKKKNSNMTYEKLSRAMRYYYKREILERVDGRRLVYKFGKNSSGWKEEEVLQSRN
How it was run: as §1

CRX = CRX (Homo sapiens, UniProt O43186 1-299); details: protein: recombinant; tags: N-terminal GST; dsDNA, one strand shown
How it was run: as §1

ETV1 = ETV1 (Homo sapiens, UniProt P50549 1-477); details: protein: recombinant; tags: N-terminal GST; dsDNA, one strand shown
How it was run: as §1

Chain of ELF4 (Q99607 whole entry): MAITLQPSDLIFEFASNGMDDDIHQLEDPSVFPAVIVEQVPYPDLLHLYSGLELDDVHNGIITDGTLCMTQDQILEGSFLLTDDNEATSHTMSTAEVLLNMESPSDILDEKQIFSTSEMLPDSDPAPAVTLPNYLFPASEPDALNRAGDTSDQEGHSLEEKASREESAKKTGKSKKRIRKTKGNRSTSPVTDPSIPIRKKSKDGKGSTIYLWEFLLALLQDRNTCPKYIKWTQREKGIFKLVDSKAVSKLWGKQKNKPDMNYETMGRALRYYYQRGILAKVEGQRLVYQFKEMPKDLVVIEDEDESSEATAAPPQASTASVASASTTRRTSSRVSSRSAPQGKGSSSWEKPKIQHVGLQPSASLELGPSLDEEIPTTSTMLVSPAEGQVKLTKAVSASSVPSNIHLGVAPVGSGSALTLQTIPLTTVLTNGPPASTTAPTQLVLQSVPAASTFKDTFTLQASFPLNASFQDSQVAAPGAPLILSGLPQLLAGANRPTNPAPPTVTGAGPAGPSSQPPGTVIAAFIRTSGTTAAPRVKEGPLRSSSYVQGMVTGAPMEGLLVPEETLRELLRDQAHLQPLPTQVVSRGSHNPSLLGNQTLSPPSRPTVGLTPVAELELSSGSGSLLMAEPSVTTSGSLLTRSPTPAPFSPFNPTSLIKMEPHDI
Chain of ELF1 (P32519 whole entry): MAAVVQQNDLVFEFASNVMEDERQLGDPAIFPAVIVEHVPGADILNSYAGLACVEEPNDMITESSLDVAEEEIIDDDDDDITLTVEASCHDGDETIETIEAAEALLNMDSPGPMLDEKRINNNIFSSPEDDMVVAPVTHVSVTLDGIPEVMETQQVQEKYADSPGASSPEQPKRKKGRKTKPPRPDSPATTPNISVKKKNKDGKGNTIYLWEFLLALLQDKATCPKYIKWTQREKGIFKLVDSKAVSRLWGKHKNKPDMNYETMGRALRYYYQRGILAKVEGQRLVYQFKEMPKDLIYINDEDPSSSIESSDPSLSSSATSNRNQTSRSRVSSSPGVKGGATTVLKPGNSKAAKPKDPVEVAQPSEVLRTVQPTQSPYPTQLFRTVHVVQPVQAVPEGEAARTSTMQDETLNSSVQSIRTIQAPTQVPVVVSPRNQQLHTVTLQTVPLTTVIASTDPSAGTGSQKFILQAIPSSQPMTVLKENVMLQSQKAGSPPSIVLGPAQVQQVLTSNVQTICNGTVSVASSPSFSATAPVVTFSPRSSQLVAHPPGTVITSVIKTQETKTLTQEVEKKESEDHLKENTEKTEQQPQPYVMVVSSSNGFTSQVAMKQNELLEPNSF
Chain of HSF1 (Q00613 whole entry): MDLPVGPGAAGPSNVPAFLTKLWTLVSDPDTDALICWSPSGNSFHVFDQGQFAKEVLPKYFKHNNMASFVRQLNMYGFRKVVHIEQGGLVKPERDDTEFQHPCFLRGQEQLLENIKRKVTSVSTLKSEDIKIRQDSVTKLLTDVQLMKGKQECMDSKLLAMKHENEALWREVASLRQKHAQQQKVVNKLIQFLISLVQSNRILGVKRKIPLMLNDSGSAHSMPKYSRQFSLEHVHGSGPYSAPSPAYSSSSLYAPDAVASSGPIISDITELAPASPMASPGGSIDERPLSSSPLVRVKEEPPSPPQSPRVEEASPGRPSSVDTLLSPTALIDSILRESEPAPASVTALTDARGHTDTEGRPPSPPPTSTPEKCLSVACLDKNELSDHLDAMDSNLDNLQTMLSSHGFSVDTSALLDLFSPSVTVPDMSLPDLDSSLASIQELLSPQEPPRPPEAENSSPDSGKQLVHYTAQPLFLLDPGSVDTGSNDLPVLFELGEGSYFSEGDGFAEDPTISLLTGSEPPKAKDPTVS
Chain of ETV5 (P41161 whole entry): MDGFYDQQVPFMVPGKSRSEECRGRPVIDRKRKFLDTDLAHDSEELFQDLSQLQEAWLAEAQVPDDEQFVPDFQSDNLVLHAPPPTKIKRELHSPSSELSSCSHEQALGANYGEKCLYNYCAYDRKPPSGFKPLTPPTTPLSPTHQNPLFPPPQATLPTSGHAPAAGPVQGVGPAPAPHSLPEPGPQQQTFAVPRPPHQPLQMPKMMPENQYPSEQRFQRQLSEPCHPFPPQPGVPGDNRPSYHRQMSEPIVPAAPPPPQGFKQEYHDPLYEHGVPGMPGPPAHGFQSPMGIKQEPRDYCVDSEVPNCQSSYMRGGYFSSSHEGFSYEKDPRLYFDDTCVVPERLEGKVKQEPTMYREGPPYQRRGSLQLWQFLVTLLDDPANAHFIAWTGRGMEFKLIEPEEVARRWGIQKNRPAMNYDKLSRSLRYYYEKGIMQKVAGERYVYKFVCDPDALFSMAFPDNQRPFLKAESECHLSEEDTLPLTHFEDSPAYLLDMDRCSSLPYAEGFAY
Chain of SPIB (Q01892 whole entry): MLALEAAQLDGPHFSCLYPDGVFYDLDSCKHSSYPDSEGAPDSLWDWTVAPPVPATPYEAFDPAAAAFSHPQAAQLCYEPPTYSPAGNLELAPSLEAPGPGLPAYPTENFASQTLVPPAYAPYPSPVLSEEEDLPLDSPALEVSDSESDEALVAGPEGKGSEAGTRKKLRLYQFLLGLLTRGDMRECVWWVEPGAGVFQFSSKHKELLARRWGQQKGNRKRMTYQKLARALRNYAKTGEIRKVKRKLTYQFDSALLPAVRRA
Chain of CRX (O43186 whole entry): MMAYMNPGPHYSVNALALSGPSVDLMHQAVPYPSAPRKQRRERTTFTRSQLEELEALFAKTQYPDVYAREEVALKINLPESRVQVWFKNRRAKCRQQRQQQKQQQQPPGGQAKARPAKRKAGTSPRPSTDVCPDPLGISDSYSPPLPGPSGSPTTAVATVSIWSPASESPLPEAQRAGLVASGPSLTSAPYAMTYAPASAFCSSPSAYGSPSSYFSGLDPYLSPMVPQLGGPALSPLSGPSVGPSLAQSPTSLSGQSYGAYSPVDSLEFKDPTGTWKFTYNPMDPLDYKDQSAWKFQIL
Chain of ETV1 (P50549 whole entry): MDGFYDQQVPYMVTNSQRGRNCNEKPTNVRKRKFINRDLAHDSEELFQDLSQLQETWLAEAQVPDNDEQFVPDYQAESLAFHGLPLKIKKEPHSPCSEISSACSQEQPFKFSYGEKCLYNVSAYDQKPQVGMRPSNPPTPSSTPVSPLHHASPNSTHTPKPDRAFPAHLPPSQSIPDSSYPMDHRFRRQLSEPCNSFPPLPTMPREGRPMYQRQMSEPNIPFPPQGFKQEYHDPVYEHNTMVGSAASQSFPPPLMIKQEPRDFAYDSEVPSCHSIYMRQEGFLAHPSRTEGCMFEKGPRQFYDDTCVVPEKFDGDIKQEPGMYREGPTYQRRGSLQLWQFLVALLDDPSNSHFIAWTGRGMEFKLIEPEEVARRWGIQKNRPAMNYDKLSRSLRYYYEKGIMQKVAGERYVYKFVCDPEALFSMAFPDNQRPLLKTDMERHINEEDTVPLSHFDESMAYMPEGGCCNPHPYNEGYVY

Sequence: GCTTCT
- binding signal (FLI1): 1.41 fold enrichment (6-mer frequency, TF over GST control)
- binding signal (ELK1): 1.49 fold enrichment (6-mer frequency, TF over GST control)
- binding signal (GABPA): 1.53 fold enrichment (6-mer frequency, TF over GST control)
- binding signal (ERG): 1.44 fold enrichment (6-mer frequency, TF over GST control)
- binding signal (ELF1): 1.59 fold enrichment (6-mer frequency, TF over GST control)
- binding signal (EHF): 1.52 fold enrichment (6-mer frequency, TF over GST control)
- binding signal (SPI1): 1.43 fold enrichment (6-mer frequency, TF over GST control)
- binding signal (SPIB): 1.51 fold enrichment (6-mer frequency, TF over GST control)
- binding signal (ELK3): 1.61 fold enrichment (6-mer frequency, TF over GST control)
- binding signal (FEV): 1.41 fold enrichment (6-mer frequency, TF over GST control)
- binding signal (ETV5): 1.57 fold enrichment (6-mer frequency, TF over GST control)
- binding signal (HSF1): 2.32 fold enrichment (6-mer frequency, TF over GST control)
- binding signal (SPIC): 1.48 fold enrichment (6-mer frequency, TF over GST control)
- binding signal (ELF4): 1.6 fold enrichment (6-mer frequency, TF over GST control)
- binding signal (ELK4): 1.4 fold enrichment (6-mer frequency, TF over GST control)
- binding signal (ETV2): 1.46 fold enrichment (6-mer frequency, TF over GST control)
- binding signal (ELF3): 1.25 fold enrichment (6-mer frequency, TF over GST control)
- binding signal (CRX): 1.81 fold enrichment (6-mer frequency, TF over GST control)
- binding signal (ETV1): 1.42 fold enrichment (6-mer frequency, TF over GST control)
